# Experimental data reported in the supplement of paper PMC10646978.
# ± gives the standard deviation.
# Columns and labels:
# Details in all cases: modulator concentration 10 µM
# [1] = tested on: RAW-Dual (murine macrophage reporter line); test: NF-kB reporter (SEAP) activity fold change vs agonist alone; higher = enhanced NF-kB activity
# Method in brief: (§1)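 RAW-Dual murine macrophage reporter cells were seeded at 50 000 per well in 384-well plates and pre-incubated 1 hour at 37 °C with compound pin-transferred to 10 μM final. After 1 hour, a PRR agonist was added and cells incubated overnight. Supernatant NF-κB (SEAP, QUANTI-Blue, 620 nm absorbance) and IRF (Lucia luciferase, QUANTI-Luc, luminescence) signals were divided by the mean agonist-only control on the same plate to give fold change. Two replicate plates were averaged, with errors by propagation.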
# [2] = tested on: RAW-Dual (murine macrophage reporter line); test: IRF reporter (Lucia luciferase) activity fold change vs agonist alone; higher = enhanced IRF activity
# Method in brief: as §1
# [3] = tested on: RAW-Dual (murine macrophage reporter line); test: viability score (confluency relative to resting cells, overnight) (fraction); higher = more viable, active = viable (0.7 or more)
# Method in brief: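 In 384-well plates, RAW-Dual macrophages received compound at a final 10 μM overnight. Two confluency masks were then made with IncuCyte software from IncuCyte images of all imaged wells. The viability score is defined as confluency relative to resting cells. Passing the cutoff required both masks to lie above 70% of resting cells.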
# [4] = agonist: CpG ODN 1826 0.5 ug/mL
SMILES,"NF-kB reporter [1, 4]",NF-kB reporter ([1]; agonist: LPS 0.1 ug/mL),NF-kB reporter ([1]; agonist: MPLA […]),IRF reporter ([2]; agonist: 3'3'-cGAMP 10 ug/mL),IRF reporter ([2]; agonist: LPS 0.1 ug/mL),IRF reporter ([2]; agonist: MPLA […]),viability score [3]
NCCCCC(=O)O.O=C1c2ccccc2C(=O)C1[N+](=O)[O-],0.788 ± 0.16,0.975 ± 0.076,0.843 ± 0.1,0.929 ± 0.025,1.13 ± 0.16,1.31 ± 0.13,1 (active)
CCCN1CCC(NCCc2ccc(Cl)cc2)CC1,1.18 ± 0.069,0.97 ± 0.081,1.1 ± 0.036,0.761 ± 0.028,0.994 ± 0.065,0.943 ± 0.11,0.995 (active)
C[C@H](NC(=O)C(=O)Nc1ccccc1C(C)(C)C)C(=O)N[C@@H](CC(=O)O)C(=O)COc1c(F)c(F)cc(F)c1F,1.32 ± 0.33,0.434 ± 0.023,1.69 ± 0.12,0.51 ± 0.037,0.839 ± 0.14,1.07 ± 0.14,0.606 (inactive)
O=C(CCC(=O)NN=Cc1ccc(O)cc1O)NN=Cc1ccc(O)cc1O,0.934 ± 0.084,1.05 ± 0.067,0.978 ± 0.11,0.944 ± 0.042,1.52 ± 0.18,1.26 ± 0.13,0.994 (active)
N[C@@H](Cc1cc(I)c(Oc2cc(I)c(O)c(I)c2)c(I)c1)C(=O)O,0.496 ± 0.045,0.804 ± 0.069,0.908 ± 0.19,0.572 ± 0.044,1.15 ± 0.2,1.23 ± 0.31,1.03 (active)
CC(C)CSc1nnc2c(n1)[nH]c1ccccc12,1.06 ± 0.083,1.01 ± 0.072,0.967 ± 0.039,0.955 ± 0.2,1.05 ± 0.047,0.885 ± 0.14,0.998 (active)
Brc1c(NC2=NCCN2)ccc2nccnc12 [Prestw-1751],1.24 ± 0.13,0.858 ± 0.079,0.97 ± 0.035,1.02 ± 0.043,1.01 ± 0.054,1.01 ± 0.12,0.996 (active)
CCOc1ccc(CC(=O)NC2(c3nc(-c4ccccc4)no3)CCCCC2)cc1OCC,0.697 ± 0.031,1.02 ± 0.095,0.93 ± 0.058,1.03 ± 0.049,1.24 ± 0.32,1.3 ± 0.37,0.979 (active)
Cc1ccc(C=Nc2ccc(-c3ccc(N=Cc4ccc(C)o4)c(C)c3)cc2C)o1,0.837 ± 0.066,0.984 ± 0.087,1.01 ± 0.053,0.773 ± 0.097,0.929 ± 0.041,0.894 ± 0.075,0.991 (active)
O=c1n(CCNS(=O)(=O)Cc2ccccc2)nc(C2CC2)n1-c1ccccc1,1.03 ± 0.052,1.08 ± 0.09,1.1 ± 0.074,1.03 ± 0.063,1.26 ± 0.08,1.22 ± 0.1,1.01 (active)
COc1ccc(N(CC(=O)Nc2ccccc2C(F)(F)F)S(C)(=O)=O)cc1,0.711 ± 0.14,0.672 ± 0.27,0.795 ± 0.17,0.723 ± 0.074,1.03 ± 0.14,0.962 ± 0.13,0.992 (active)
O=C(c1cccs1)c1nc2c(n1O)CCCCC2,1.01 ± 0.079,1.02 ± 0.076,0.967 ± 0.069,0.992 ± 0.056,1.17 ± 0.18,0.858 ± 0.085,0.899 (active)
C#CCOC(=O)CCCC(=O)Nc1ccc([N+](=O)[O-])cc1Cl,0.957 ± 0.066,1.01 ± 0.067,0.975 ± 0.062,1.01 ± 0.036,1.59 ± 0.11,1.3 ± 0.21,0.999 (active)
COC(=O)Nc1nc2ccc(S(=O)c3ccccc3)cc2[nH]1 (centres undefined),1.1 ± 0.065,1.04 ± 0.11,1.12 ± 0.059,0.279 ± 0.081,0.924 ± 0.11,0.536 ± 0.18,1.01 (active)
Cc1ccc(Cn2c(N)nc3ccccc32)cc1,0.363 ± 0.067,1.21 ± 0.12,1.09 ± 0.098,1.07 ± 0.07,1.09 ± 0.23,1.37 ± 0.14,0.702 (active)
CC(=O)N=c1sc(S(N)(=O)=O)nn1C [Prestw-802],1.06 ± 0.11,0.991 ± 0.098,1.02 ± 0.12,0.986 ± 0.031,1.26 ± 0.15,1.39 ± 0.19,1.03 (active)
CCCCn1c(CNC(=O)c2cccs2)nc2ccccc21,0.926 ± 0.077,0.98 ± 0.06,1.03 ± 0.061,1.03 ± 0.06,1.15 ± 0.093,0.921 ± 0.15,0.983 (active)
COC(=O)C1=C(C)N(c2ccc(Br)cc2)C(=O)C1=Cc1ccc(O)cc1,1.12 ± 0.088,0.956 ± 0.1,0.93 ± 0.057,0.468 ± 0.035,1.31 ± 0.16,1.05 ± 0.065,1.01 (active)
CN1CCN(c2ccc(-c3cccc(NC(=O)COc4ccc(Cl)cc4)c3)nn2)CC1,0.24 ± 0.029,0.966 ± 0.053,0.891 ± 0.021,0.572 ± 0.032,0.946 ± 0.057,0.966 ± 0.081,0.97 (active)
COc1ccccc1N1CCN(CC(O)COc2cccc3ccccc23)CC1.Cl.Cl (centres undefined),0.595 ± 0.13,0.696 ± 0.13,0.725 ± 0.048,0.654 ± 0.03,1.17 ± 0.34,1.17 ± 0.22,0.97 (active)
COc1ccc(CNC2CCCc3ccccc32)c(OC)c1 (centres undefined),0.48 ± 0.13,0.812 ± 0.088,0.775 ± 0.12,0.615 ± 0.027,1.23 ± 0.13,1.61 ± 0.17,0.94 (active)
Cc1cc(OCC(=O)NC2CC(C)(C)NC(C)(C)C2)ccc1Br,0.843 ± 0.1,1.03 ± 0.079,1.05 ± 0.043,0.952 ± 0.041,1.1 ± 0.079,1.55 ± 0.19,0.976 (active)
CC(N)C12CC3CC(CC(C3)C1)C2.Cl (centres undefined),0.598 ± 0.14,1.07 ± 0.12,1.04 ± 0.068,0.919 ± 0.033,0.899 ± 0.1,0.966 ± 0.27,0.543 (inactive)
CC1(C)CC(=O)C2=C(C1)OC(N)=C(C#N)C2c1ccccc1C(F)(F)F (centres undefined),1.01 ± 0.073,1.09 ± 0.074,1.06 ± 0.14,0.999 ± 0.059,1.22 ± 0.086,1.26 ± 0.29,0.994 (active)
COC(=O)CNC(c1ccccc1)c1cc(Br)ccc1NC(=O)c1ccccc1 (centres undefined),1.06 ± 0.18,1.03 ± 0.12,1.33 ± 0.21,1.06 ± 0.035,1.16 ± 0.13,1.63 ± 0.19,1.01 (active)
CNCC[C@H](Oc1cccc2ccccc12)c1cccs1,0.087 ± 0.0072,0.8 ± 0.08,1.08 ± 0.058,0.262 ± 0.019,1.02 ± 0.2,1.01 ± 0.27,0.333 (inactive)
CSC1CCN(C(=O)Nc2ccc(C)c(C)c2)C1 (centres undefined),1.03 ± 0.38,0.953 ± 0.11,0.985 ± 0.063,0.906 ± 0.038,0.954 ± 0.17,1.09 ± 0.11,0.999 (active)
